Most compounds without a hit are left out; they make up all but 1.5% or so of the library.
cytoskel mod = modifiers of cytoskeleton assembly; hit rate 0.18% among 91,000; HUVEC TNFa F-actin phalloidin imaging, high content; inhibition, % at 2 µM;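 active = inhibition above the batch mean plus 3 SD and confirmed as a hit by visual image inspection, cut at about 30% in these data, passing the limit was not always enough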
VCAM1 TNFa inh = reduces TNF alpha induced VCAM1 expression in HUVEC; HUVEC TNFa-induced VCAM-1 immunofluorescence, high-content imaging; inhibition, % at 2 µM; hit rate 0.48% among 95,000; AID 802;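 active = inhibition above the batch mean plus 3 SD, with images confirmed as a hit by eye, cut at about 37% in these data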;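 note: 0% = TNF-stimulated DMSO wells and 100% = unstimulated control wells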
MRP reversal = MRP-mediated drug resistance reversal; hit rate 0.04% among 85,000; differential viability (reversal), % at 10 µM; AID 602; H69AR cells + 2 uM doxorubicin, CellTiter-Glo, 72 h;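 active = viability drop by adding the cancer drug above about 55%, with treated viability meeting a 40% cutoff, limit read from the data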;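 note: viability without doxorubicin minus viability with 2 µM doxorubicin for each compound; larger differential means the compound sensitizes cells more to doxorubicin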
E-sel TNF inh = blocks E-selectin expression induced by TNF alpha; inhibition, % at 2 µM; hit rate 0.71% among 120,000; HUVEC TNFa-induced E-selectin immunofluorescence, high content;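 active = inhibition above the batch mean plus 3 SD, and confirmed as a hit on visual image review, cut at about 43% in these data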;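 note: 0% = TNF-stimulated DMSO wells and 100% = unstimulated control wells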
MRP-1 activ = MRP-1 activation; AID 799; viability increase, % at 10 µM; H69AR cells + doxorubicin, viability rescue, CellTiter-Glo; hit rate 0.61% among 140,000;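 active = viability gain under doxorubicin at or above a set limit, the compound median plus 3 SD, cut at about 4.7% in these data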;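 note: MRP-1 overexpressing cells given doxorubicin 25 µM after compound pretreatment; 18-22 h compound pretreatment then 72 h with doxorubicin before readout; 0% = doxorubicin-only wells and 100% = vehicle-treated cells without doxorubicin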
Active calls of the source: *; . = no result shown.

SMILES | cytoskel mod | VCAM1 TNFa inh | MRP reversal | E-sel TNF inh | MRP-1 activ
CC(C)C(C(=O)Nc1ccc2c(c1)OCCOCCOCCOCCO2)N1C(=O)c2ccccc2C1=O (stereo not given) | . | . | . | -8 | .
CSc1nc(-c2ccccc2)nn1C(=O)c1ccc(Cl)cc1 | 2 | 14 | . | -9 | 0
O=C1/C(=C/c2cccs2)SC(=S)N1c1ccccc1 | -2 | -2 | . | 56* | -4
CN(C)S(=O)(=O)c1cccc(NC(=O)CN2C(=O)C3C4C=CC(C4)C3C2=O)c1 (stereo not given) | . | . | . | -10 | -1
CCOc1cc(C(=O)NCc2nnc(SCC(=O)OC)n2C)cc(OCC)c1OCC | . | . | 10 | 71* | -1
CCC(Sc1nc(-c2ccccc2)c(C#N)c(=O)[nH]1)C(=O)Nc1nnc(C)s1 (stereo not given) | 6 | -47 | . | 12 | 6.4*
Cc1cccnc1N(C(=O)Nc1ccccc1)C1=NCC(C)(C)S1 | 8 | 42* | -18 | -5 | -1
CN1CCCN(S(=O)(=O)c2ccc(Cl)c(Cl)c2)CC1 | . | . | . | 100* | .
COc1cc(/C=N/Nc2snc(SC)c2C#N)ccc1O | 5 | 43* | . | . | -6
N#C/C(=C\c1cc(Cl)cc(Cl)c1O)C(=O)NC1CCCCC1 | 16 | 23 | . | 100* | 1
CCOC(=O)C[n+]1c(C)sc2ccc(OC)cc21 | -2 | -2 | . | 66* | -5
O=C(c1cnsn1)N1CCN(c2ccccc2)CC1 | 20 | -28 | 0 | -8 | -1
Cc1nc(=O)c(-c2ccccc2)c(C)n1-c1ccc(O)cc1 | -8 | 1 | 3 | 19 | 5.3*
Cc1ccc(S(=O)(=O)N(C)CCCC(=O)Nc2cc(C)ccc2C)cc1 | . | . | . | 97* | -2
NC(=S)N/N=C/c1ccc(-c2cc(Cl)ccc2Cl)o1 | -8 | 54* | . | -28 | 0
CC(=O)N1CCN=C1SCc1ccc(C)cc1 | . | . | 9 | 19 | 5.6*
COc1cccc(/C=N/NC(=O)c2cc(-c3cccn3C)n[nH]2)c1O | . | . | . | . | 7.1*
COc1ccc(CCNC(=O)CSc2nc(-c3ccco3)cc(C(F)(F)F)n2)cc1OC | -24 | 10 | . | 68* | -4
O=C(c1cc(S(=O)(=O)N2CCCCC2)c(Cl)cc1N1CCOCC1)N1CCOCC1 | 16 | -7 | -1 | -19 | -3
COC(=O)c1ccc(C(=O)NC(=S)Nc2ccc3nc(SC)sc3c2)cc1 | . | . | . | . | -5
O=C(O)c1cccc(S(=O)(=O)Nc2ccccc2Cl)c1 | 1 | 95* | -5 | 29 | -2
CCOC(=O)C1=C(C)Nc2ncnn2C1c1cccnc1 (stereo not given) | 0 | 8 | -12 | 22 | 177*
CCOc1ccc(C=O)cc1CN1CCCCC1 | -54 | 95* | 1 | 17 | 1
CC(C)N1CCc2[nH]c(=S)[nH]c(=O)c2C1 | . | . | . | -19 | -1
CN1CCN(S(=O)(=O)c2cccc(S(=O)(=O)c3ccc(Cl)cc3)c2)CC1 | 13 | 8 | 10 | -2 | 0
SMILES | cytoskel mod | VCAM1 TNFa inh | MRP reversal | E-sel TNF inh | MRP-1 activ
Cc1cc(C)n(-c2nc(Nc3ccccc3)nc(-n3nc(C)cc3C)n2)n1 | -11 | 6 | 13 | 6 | -3
NC(=S)NNC(=O)c1ccccc1 | -13 | 11 | . | 8 | -2
O=C(CN1CCCCC1)N/N=C/c1cc2ccccc2nc1Cl | . | . | . | -13 | .
COc1ccc(OC)c(NC(=O)CSc2nnc(CNC(=O)COc3ccc(Cl)cc3)o2)c1 | 16 | -29 | 13 | . | 5.6*
O=C(CSc1nc2c(c(=O)n1-c1ccc(F)cc1)SCC2)N1CCCC1 | . | -4 | . | . | -1
C/C(=N/OCO/N=C(/C)c1ccc(F)cc1)c1ccc(F)cc1 | . | . | . | . | -2
CC(=O)c1ccc(OC2OCCOC2Oc2ccc(C(C)=O)cc2)cc1 (stereo not given) | . | . | . | 9 | -3
CC(=O)c1ccc(NC(=S)N2CC(C)CC(C)C2)cc1 (stereo not given) | . | . | . | 77* | -1
CCOC(=O)N1CCN(C(=O)CSc2nc3c(c(=O)n2-c2ccccc2OC)SCC3)CC1 | -5 | -2 | 57* | -13 | -4
Cc1cc(C)c(NC(=O)COc2ccccc2C(=O)Nc2ccc3c(c2)oc2ccccc23)c(C)c1 | -9 | 7 | -8 | 16 | -2
COC(=O)c1cc2sc(Cl)cc2n1CC(=O)Nc1cccc(SC)c1 | 34 | -6 | -4 | 65* | 2
N=c1nc(N)nc2n1NC(c1ccc(F)cc1)=CS2 | -16 | 55* | 4 | 15 | -5
N#C/C(=N\Nc1ccccc1)C(=N)N1CCOCC1 | . | . | . | . | 6.8*
CCOc1ccc(N2C(=O)CSC2c2ccncc2)cc1 (stereo not given) | 40 | 91* | . | 14 | -1
C=CCN1CCN(C(c2cc(OC)ccc2OC)c2nnnn2CC2CCCO2)CC1 (stereo not given) | -23 | 1 | 6 | 71* | -3
Cc1ccccc1Cn1c(C(=O)OC(C)C)cc2c1ccn2C | -10 | 12 | 16 | -16 | -1
Cc1ccc(C(=O)Nc2ccc([N+](=O)[O-])cn2)o1 | . | . | . | . | 1
CC(=O)Nc1nc2n(n1)C(c1ccc(F)cc1)C=C(c1ccccc1)N2 (stereo not given) | 38* | 10 | -16 | -7 | -5
CCOC(=O)C(Sc1ncnc2c1sc1nc(N3CCOCC3)c3c(c12)CCCC3)c1ccccc1 (stereo not given) | 9 | 9 | . | 39 | 0
CCOc1ccc(C2=CS/C(=C(\C#N)c3nnc4n3CCCCC4)N2CC)cc1 | -76 | 25 | -2 | 19 | 1
CCOC(=O)c1ccc2[nH]c3c(c2c1)CCCCC3=O | -4 | -6 | 9 | -24 | -1
O=S(=O)(c1ccc2c(c1)C(=NO)c1cc(S(=O)(=O)N3CCCCC3)ccc1-2)N1CCCCC1 | 60* | 100* | 0 | 6 | -5
Cc1cccc(NC(=O)c2c(O)c3cccc4c3n(c2=O)CC4)c1 | -12 | 6 | 3 | 1 | .
O=C1CC(N2CCOCC2)C(=O)N1Cc1ccc(N2CCCC2=O)cc1 (stereo not given) | -17 | -3 | 0 | -12 | 2
CC(=O)c1cccc(NS(=O)(=O)N2CCCCC2)c1 | 1 | 20 | -9 | 81* | -1
SMILES | cytoskel mod | VCAM1 TNFa inh | MRP reversal | E-sel TNF inh | MRP-1 activ
Nc1ccc2c(c1)N1CCN=C1S2 | 0 | 11 | -8 | 73* | 0
CCn1c(CNC(=O)COc2ccc(C(C)C)cc2)nnc1SCC(=O)Nc1ccccc1C(C)C | -6 | 6 | . | -25 | 6.2*
Cc1ccc(N/N=C(\C#N)C(=N)N2CCOCC2)cc1 | . | . | . | . | 6.5*
COc1ccccc1NC(=O)CSc1nnc2ccc(-c3cccnc3)nn12 | . | . | . | 82* | .
Cc1nc2ccccc2c(=O)n1/N=C/c1ccc(O)cc1 | 48 | 4 | 8 | 66* | -3
Cc1ccc(NC(=O)CC2NCCNC2=O)cc1 (stereo not given) | -3 | 2 | -7 | -3 | -1
Clc1ccccc1-c1nnc(CNC2CC2)o1 | . | . | . | -8 | .
CCOC(=O)c1cc2c(ccn2C)n1Cc1ccccc1C | 63* | 6 | 20 | 38 | -2
Cc1ccccc1OCC(=O)Nc1ccc2c(c1)COC2=O | 36* | -2 | 21 | -35 | 1
O=C(/C=C/Nc1cccc(C(F)(F)F)c1)c1ccc(Oc2ncccn2)cc1 | 4 | -27 | . | 64* | 0
Oc1c(C=Nc2cccc3cccnc23)sc2ccccc12 | -2 | 24 | -6 | 5 | -6
Cc1ccc(/C=C/C(=O)C2C(=O)c3ccccc3C2=O)cc1 | 19 | 19 | . | 66* | -3
Cc1ccc2oc(Nc3nc(-c4ccccc4)cc(=O)[nH]3)nc2c1 | . | . | . | 100* | .
CC(C)C(=O)N=C1NC(=O)CS1 | . | . | . | 6 | 1

Assay outcomes: PubChem BioAssay, several laboratories
